# DT40 TDP1 CPT: DT40-hTDP1 cell growth loss with CPT. 420,000 tested, 12% active. AID 686979. chicken DT40 Tdp1-/-;hTDP1 cells + 20 nM CPT, ATP luminescence, 48 h. Potency, µM (doses to about 46.2 µM), without a hit: at the highest dose activity change, negative = growth inhibition, most hits filed as inhibitors; also: nearly all actives have a fitted effect of over 55% in size
#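 Cell growth measured by CellTiter-Glo luminescence after a minimum 48 h, 37 C compound exposure with 20 nM CPT in Tdp1-knockout DT40 cells stably expressing hTDP1, seeded 400/well; qHTS titration format.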
# KAT2A inh: inhibitors of human GCN5L2 histone acetyltransferase; Q92830; GCN5L2 HAT assay, ThioGlo1 CoA-SH fluorescence; Potency, µM (series often up to 58.9 µM), without a hit: at the top dose activity change, negative = inhibition, usual class: inhibitors; 390,000 tested, 0.21% active; AID 504327
#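 GCN5L2 (20nM final) in 50mM HEPES, 0.1mM EDTA pH 7.5, 0.01% Tween-20 was preincubated 15 min at room temperature with compound, then given ThioGlo1 (50uM), H3(1-25) peptide (75uM) and acetyl-CoA (70uM); CoA-thiol fluorescence (Ex340/Em540) was read at 0 and 20 min.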
# TDP1 block: TDP1 (human) enzyme inhibition. Q9NUW8. recombinant TDP1, AlphaScreen DNA substrate cleavage. Potency, µM (titrated, usually from 130 µM), without a hit: at the top dose activity change, negative = inhibition, actives largely listed as inhibitors. 350,000 tested, 0.28% active. AID 485290; also: nearly all actives have a fitted effect of over 40% in size
# Target sequence (Q9NUW8 whole entry, looked up): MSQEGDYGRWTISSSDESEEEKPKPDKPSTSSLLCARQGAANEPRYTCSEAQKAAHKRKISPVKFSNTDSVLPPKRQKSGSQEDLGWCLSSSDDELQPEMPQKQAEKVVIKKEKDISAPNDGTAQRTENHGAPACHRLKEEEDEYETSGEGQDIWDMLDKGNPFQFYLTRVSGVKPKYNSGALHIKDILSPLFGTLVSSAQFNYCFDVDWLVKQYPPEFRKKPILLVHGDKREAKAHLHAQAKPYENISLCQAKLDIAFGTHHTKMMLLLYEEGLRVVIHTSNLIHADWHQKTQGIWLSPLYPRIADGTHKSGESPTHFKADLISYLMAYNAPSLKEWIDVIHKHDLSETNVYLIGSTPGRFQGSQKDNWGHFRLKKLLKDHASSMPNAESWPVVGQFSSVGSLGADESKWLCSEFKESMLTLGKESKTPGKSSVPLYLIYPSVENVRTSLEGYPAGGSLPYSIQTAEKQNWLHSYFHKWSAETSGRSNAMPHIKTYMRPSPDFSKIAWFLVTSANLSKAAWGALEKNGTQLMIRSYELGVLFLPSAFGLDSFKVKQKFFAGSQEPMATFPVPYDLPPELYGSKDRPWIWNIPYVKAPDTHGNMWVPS
#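 Enzyme-compound mixtures sat 15 min at room temperature, followed by a 5 min reaction with 15 nM final substrate and 10 min with AlphaScreen beads. Recombinant human Tdp1 was used at 1 nM final.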
# DT40 TDP1 no CPT: qHTS for Inhibitors of human tyrosyl-DNA phosphodiesterase 1 (TDP1): qHTS in cells in absence of CPT | Potency, µM (highest dose often 46.2 µM), for inactives: top-dose activity change, negative = growth inhibition, hits mostly inhibitors | AID 686978, 2013 | DT40 Tdp1-/- hTDP1 cells, no CPT, ATP luminescence, 48 h | 420,000 tested, 15% active; also: nearly all actives have a fitted effect of over 55% in size
#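 Growth of hTDP1-complemented DT40 Tdp1-knockout cells is measured by ATP luminescence after at least 48 hr compound exposure at 37 °C, with DMSO substituting for the 20 nM CPT used in the parallel screen.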
# VDR inhibitor: inhibitors of human vitamin D receptor; P11473; VDR-SRC2-3 peptide fluorescence polarization, 2 h; Potency, µM, without a hit: max response, negative = inhibition, usual class: inhibitors; 400,000 tested, 0.93% active; AID 504847
#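 VDR–SRC2-3 interaction, FP format. Cmpds 23 nl via pintool, brief spin, 2 h ambient incubation.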
# PLK1 PBD block: PLK1 (human) polo-box domain binding inhibition. P53350. Plk1 PBD binding of FITC phosphopeptide, fluorescence polarization. Potency, µM, for inactives: max response, negative = inhibition, hits mostly inhibitors. 360,000 tested, 2.8% active. AID 720504; also: series mostly up to about 57 µM; nearly all actives have a fitted effect of over 65% in size
# * hit, by the source's call; ? = inconclusive; . = not tested or not shown; [ ] = remark or other dose. Compounds with a hit are over-represented: about 18% of the library has one in this group of screens. Calls follow the shape of the dose curve; as a rule, active = well fitted curve in the direction sought with a large enough effect; inconclusive = small, poorly fitted or top-dose-only effect, or another doubt; inactive = no such curve, though single readings can be large; an effect the other way counts as inactive or inconclusive. % is scaled to controls: 0 for no effect and ±100 for the full control effect; potency is read from the fitted curve at half-maximal effect.
SMILES,DT40 TDP1 CPT,KAT2A inh,TDP1 block,DT40 TDP1 no CPT,VDR inhibitor,PLK1 PBD block
Cn1cc(-c2cc3n(n2)CCC(=O)N3CCCC(=O)NCc2ccc(F)cc2)c2ccccc21,16µM*,9%,1%,?,6%,.
COc1ccc(CCNC(=O)CSCc2ccc([N+](=O)[O-])cc2)cc1,-9%,-3%,2%,-23%,-19%,0%
CN(C(=O)c1cccc(NC(=O)Cc2ccc(NC(=O)C3CCN(C(=O)c4ccccc4)CC3)cc2)c1)C1CCCC1,?,.,.,?,-18%,-5%
COc1ccc(-c2nc3c4ccccc4[nH]c(=O)n3n2)cc1,?,.,-1%,?,-2%,-5%
CNc1cncc(-c2cc(C)c(O)c(C)c2)n1,4.1µM*,.,.,6.5µM*,.,-9%
COc1cc2c(cc1OC)C(C)N(C(=O)c1cc(Cl)nc(Cl)c1)CC2 (stereo not drawn),7.3µM*,1%,.,?,16%,-16%
O=C(NCCc1ccccc1)C1CCC(=O)N(CCCN2CCCC2=O)C1 (stereo not drawn),-11%,1%,.,23%,-21%,-8%
O=C(Nc1ccccc1)c1cccc(S(=O)(=O)N2CCCCC2)c1,-26%,-15%,0%,8%,-5%,-2%
COc1ccc2[nH]cc(CCNc3ccnc(-c4ccccc4C)n3)c2c1,21µM*,-29%,.,?,-28%,.
O=C(c1ccc(Cl)c(S(=O)(=O)N2CCCCCC2)c1)N1CCCC1,?,-4%,.,-19%,14%,4%
Cn1c(N)c(C(=O)COC(=O)Cc2cccc(C(F)(F)F)c2)c(=O)n(C)c1=O,-27%,1%,-2%,?,-11%,-5%
Clc1cccc(CSc2nnc(-c3cccnc3)n2Cc2ccco2)c1,?,2%,3%,?,8%,-11%
CCCCn1nnnc1C(c1ccnc2ccccc12)N1CCN(C/C=C/c2ccccc2)CC1 (stereo not drawn),21µM*,.,.,21µM*,.,-4%
C=C(C)CN1CCN(S(=O)(=O)c2ccc(C)c(N(C)S(=O)(=O)c3ccc(C)cc3)c2C)CC1,23µM*,-10%,1%,10µM*,15%,3%
COc1cccc(C(=O)CC2(O)C(=O)Nc3ccc(Cl)cc32)c1 (stereo not drawn),?,-5%,.,?,8%,.
Cc1ccc(C)c(CN2C(=O)c3ccccc3S(=O)c3ccc(C(=O)N4CCCCC4)cc32)c1 (stereo not drawn),16µM*,-1%,6%,16µM*,-18%,.
Cc1cccc(CNc2ncncc2-c2ccccc2Cl)c1,-11%,-4%,.,?,-20%,.
O=C(Nc1ccc2c(c1)CCCN2C(=O)c1cccs1)c1ccc(F)c(F)c1,16µM*,-19%,9%,21µM*,12%,.
Cc1ccc(OCC(=O)N2CCN(C(=O)Cc3ccccc3)CC2)cc1,-9%,-2%,2%,-14%,4%,-8%
Cn1c(SCc2ccc(Br)cc2)nc2ccccc2c1=O,?,-6%,.,12µM*,1%,0%
CCOc1ccc(-c2cc(NC(=O)Nc3ccccc3C(F)(F)F)c(C(=O)OC)s2)cc1,?,-8%,3%,?,9%,.
CC(C)C(Nc1ncnc2c1oc1ccccc12)C(=O)O (stereo not drawn),16%,-24%,.,2%,-13%,1%
CCCN1C(=O)c2[nH]nc(-c3ccccc3O)c2C1c1ccc(OCc2ccccc2)c(OC)c1 (stereo not drawn),16µM*,-7%,11%,16µM*,-5%,.
CC1Cc2ccccc2N1C(=O)COC(=O)Cc1ccc(F)cc1 (stereo not drawn),-4%,0%,3%,1%,-3%,-5%
Cc1csc(SCC(=O)Nc2cccc3nsnc23)n1,7.3µM*,-2%,-3%,?,23%,?
SMILES,DT40 TDP1 CPT,KAT2A inh,TDP1 block,DT40 TDP1 no CPT,VDR inhibitor,PLK1 PBD block
O=C(NCCCN1CCOCC1)C(=O)N/N=C/c1c(Cl)cccc1Cl,0%,-8%,-3%,-4%,-5%,-4%
C1CN(c2nc(N3CCOCC3)nc(N3CCOCC3)n2)CCO1,-14%,-2%,4%,32%,-22%,-20%
O=C(NCc1ccccc1)c1cnc(N2CCCCC2)c2ccccc12,23µM*,-6%,1%,?,-3%,.
COc1cc(CNCCN2CCOCC2)ccc1OCc1c(Cl)cccc1Cl,.,-3%,.,.,.,.
Cc1ccc(-c2nnn(C(C)C(=O)N3c4ccccc4CCc4ccccc43)n2)cc1 (stereo not drawn),?,-8%,0%,29µM*,-8%,7%
Cc1c(C(=O)Nc2cccc(N(C)S(C)(=O)=O)c2)cccc1[N+](=O)[O-],-23%,-11%,.,-20%,4%,-9%
Cc1cnc(CNc2ncncc2-c2ccoc2)cn1,-10%,-5%,.,-23%,?,.
CC1Cc2ccccc2N1C(=O)COC(=O)CCc1nc2ccccc2c(=O)[nH]1 (stereo not drawn),29µM*,15%,-2%,18µM*,?,4.2µM*
Cc1ccc(NC(=O)c2cc3c(=O)[nH]c4ccccc4c3n2C)cc1F,?,0%,5%,-26%,25%,.
CC(=O)Nc1ccc(CN(C)CC2CCCN(CCc3cccc(C(F)(F)F)c3)C2)cc1 (stereo not drawn),13µM*,-2%,2%,?,-1%,-5%
COc1cccc(C(=O)Nc2ccc(-n3nncc3-c3ccccc3)cc2)c1OC,-18%,-4%,10%,-19%,-7%,.
Cc1ccc(NC(=S)N(CCN(C)C)Cc2cc3cc(C)cc(C)c3[nH]c2=O)cc1,?,1%,5%,4.6µM*,-5%,-11%
Cc1c(C(=O)N2CCN(C(C)C)CC2)sc2ncnc(NCc3ccco3)c12,18%[9.04 µM],.,.,3%,.,.
O=C(CCN1C(=O)c2ccccc2S1(=O)=O)N1CCN(c2cccc(Cl)c2)CC1,?,-1%,1%,16µM*,10%,-11%
CCOC(=O)C1CCN(S(=O)(=O)c2ccc(CC)cc2)CC1,21µM*,0%,11%,?,40µM*,8.4µM*
CC(=O)OCCN1c2ccccc2Sc2cnccc21,?,.,.,15µM*,.,-8%
CCc1ccccc1NC(=O)CN(C)S(=O)(=O)c1cccc2nsnc12,?,-7%,2%,1%,11%,.
Cc1cc2nc(-c3nnnn3Cc3ccccc3)c(=O)[nH]c2cc1C,?,.,.,16µM*,.,-12%
Cc1cc(OCC(=O)N(C)Cc2ccccc2)ccc1Br,?,-9%,.,23µM*,-6%,0%

# Screening results: PubChem, National Center for Advancing Translational Sciences (NCATS)
